# Compounds with a hit are over-represented: about 2.4% of the library has one in this group of screens.
# ADAM17 inh: ADAM17 inhibitors, primary screen, biochemical, QFRET; Disintegrin and metalloproteinase domain-containing protein 17 (Homo sapiens), P78536; recombinant ADAM17, EDANS/DABCYL FRET peptide cleavage; inhibition, % at 6.95 µM; actives 0.83% (n = 370,000); AID 720648, 2013;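 active means inhibition above the mean of compounds lying between control limits plus 3 SD, set per campaign, cut at about 8.5% in these data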
# APOBEC3G inh: APOBEC3G DNA deaminase inhibitors, primary screen, biochemical, fluorescence, single-stranded DNA substrate, uHTS. DNA dC->dU-editing enzyme APOBEC-3G (Homo sapiens), Q9HC16. recombinant A3G, ssDNA deamination FAM/TAMRA fluorescence. inhibition, % at 20 µM. actives 0.28% (n = 330,000). AID 493012, 2011;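 active means inhibition of at least 40% at 20 µM, with no more than 30% in the related APOBEC3A deaminase screen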
# CendR NRP1 mod: modulators of CendR peptide binding to NRP-1, primary screen, biochemical, fluorescence polarization, uHTS; Neuropilin-1 (Homo sapiens), O14786; FAM-RPARPAR peptide binding to NRP-1; inhibition, % at 25 µM; actives 0.85% (n = 360,000);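 active means inhibition or corrected inhibition above about 18%, plus a signal ratio from 0.5 to 1.5, limit read from the data, passing the limit was not always enough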
# Target sequence (O14786 whole entry, looked up): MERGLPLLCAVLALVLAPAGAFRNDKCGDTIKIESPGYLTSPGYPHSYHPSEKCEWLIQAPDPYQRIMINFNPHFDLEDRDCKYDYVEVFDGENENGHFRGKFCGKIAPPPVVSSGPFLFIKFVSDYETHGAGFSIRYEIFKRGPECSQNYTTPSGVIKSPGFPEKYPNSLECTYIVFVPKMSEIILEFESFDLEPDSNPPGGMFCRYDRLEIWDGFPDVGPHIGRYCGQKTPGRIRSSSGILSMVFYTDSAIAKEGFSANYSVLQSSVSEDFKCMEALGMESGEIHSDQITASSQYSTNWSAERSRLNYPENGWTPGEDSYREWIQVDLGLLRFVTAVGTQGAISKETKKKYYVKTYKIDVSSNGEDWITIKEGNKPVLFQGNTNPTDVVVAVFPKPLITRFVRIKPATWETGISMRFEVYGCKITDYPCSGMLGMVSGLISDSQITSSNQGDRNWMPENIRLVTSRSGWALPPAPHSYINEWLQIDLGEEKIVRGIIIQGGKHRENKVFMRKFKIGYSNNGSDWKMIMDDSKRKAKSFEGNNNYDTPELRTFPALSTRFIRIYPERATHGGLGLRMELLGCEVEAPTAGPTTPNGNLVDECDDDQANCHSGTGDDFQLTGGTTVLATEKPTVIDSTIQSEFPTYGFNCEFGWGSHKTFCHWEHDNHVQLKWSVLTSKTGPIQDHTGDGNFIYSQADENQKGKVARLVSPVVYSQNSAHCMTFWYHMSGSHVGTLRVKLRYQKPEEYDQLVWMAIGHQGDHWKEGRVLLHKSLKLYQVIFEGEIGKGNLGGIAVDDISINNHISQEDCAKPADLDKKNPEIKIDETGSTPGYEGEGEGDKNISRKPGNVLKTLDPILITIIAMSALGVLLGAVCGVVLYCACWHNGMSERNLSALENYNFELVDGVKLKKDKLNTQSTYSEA
# APOBEC3A inh: APOBEC3A ssDNA deaminase inhibitors, primary screen, selectivity assay for APOBEC3G inhibitor project, biochemical, FAM/TAMRA oligo cleavage fluorescence | DNA dC->dU-editing enzyme APOBEC-3A (Homo sapiens), P31941 | AID 493011, 2011 | inhibition, % at 20 µM | recombinant A3A, FAM/TAMRA ssDNA deamination fluorescence | actives 0.41% (n = 330,000);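 active means at least 40% inhibition at 20 µM here, with at most 30% in a related deaminase screen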
# ADAM10 inh: human ADAM10 inhibitors, primary screen, biochemical, QFRET, HTS; inhibition, % at 7 µM; Disintegrin and metalloproteinase domain-containing protein 10 (Homo sapiens), O14672; actives 0.62% (n = 370,000); recombinant ADAM10, EDANS/DABCYL FRET peptide cleavage, 3 h;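 active means inhibition above a per-campaign cutoff equal to the mean of compounds falling between control-based bounds plus 3 SD, cut at about 20% in these data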
# A3G conf: APOBEC3G deaminase inhibitor retest, confirmation, biochemical, fluorescence, single-stranded DNA substrate, single concentration; inhibition, % at 20 µM; actives 72% (n = 890); shares compounds with APOBEC3G inh; recombinant A3G ssDNA deaminase, UDG/FAM-TAMRA fluorescence;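 active means inhibition reaching a set limit in any replicate at 20 µM, the limit being 80% of the first screen's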
# UDG ctr A3G: E. coli UDG inhibitors, confirmation, counter-screen for APOBEC3G inhibitor project, biochemical, single concentration, fluorescence, FAM/TAMRA oligo; UDG counterscreen; 710 tested, under 10 active; shares compounds with APOBEC3G inh; inhibition, % at 20 µM;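 active means compounds giving 40% or more inhibition at 20 µM in any one of the three replicates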;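 further: inhibitors lower the FAM signal released by uracil excision and alkaline cleavage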
# Numbers stand for hits; - = inactive; . = no result given.
SMILES,ADAM17 inh,APOBEC3G inh,CendR NRP1 mod,APOBEC3A inh,ADAM10 inh,A3G conf,UDG ctr A3G
CCC(=O)N1CCc2cc(S(=O)(=O)N3CCN(c4cc(Cl)ccc4C)CC3)ccc21,-,58.4,-,-,-,-,-
CCCC(C)c1nnc(NC(=O)C2CC(=O)N(CCc3ccc(F)cc3)C2)s1 (centres undefined),-,45.1,-,-,-,21.6,-
CC1=C(SCCC#N)S/C(=C2\SC(C)=C(SCCC#N)S2)S1,-,69.0,-,-,-,47.4,-
CC(Sc1nc2ccccc2s1)C(=O)NCc1ccc2c(c1)OCO2 (centres undefined),-,-,-,-,-,.,.
O=C(NC1CCC1)O[C@H]1CC[C@@]23CCCN2C(=O)CCC[C@H]3C1,-,.,.,.,-,.,.
COC(=O)Cc1sc(-c2ccccn2)nc1-c1ccccc1,-,49,-,-,-,41,-
Cc1cccc(-c2cccc3c4c([nH]c23)[C@@H]2C[C@H](N(C)C(=O)c3ccccc3F)[C@H]([C@H](C)O)CN2CC4)c1,-,.,.,.,-,.,.
CCOC(=O)C1=C(C(=O)OCC)C2N(Cc3ccccc3)c3ccccc3[C@@]23C[C@@H](C(=O)OC)N(S(=O)(=O)c2ccc(C(F)(F)F)cc2)C3=N1 (some centres undefined),-,.,.,.,-,.,.
CCSS(=O)(=O)c1cccc2cccnc12,-,68.0,-,-,-,66.0,-
C=C(C)C(=O)Nc1cccc(C2=NOC3(C2)C[C@@H](C(N)=O)N(C(=O)C2(C)CC2)C3)c1 (some centres undefined),-,88.7,-,-,-,93.8,.
CCN1CCN(C(=S)c2ccc(Cl)cc2)CC1,-,68.4,-,-,-,75.2,-
C=CCNc1cccc2c1S(=O)(=O)N[C@@H](Cc1ccccc1)CO2,-,.,.,.,-,.,.
O=[N+]([O-])c1cc2c(cc1/C=N/n1c(-c3ccccc3)n[nH]c1=S)OCO2,-,54.8,-,-,-,83.5,-
O=S(=O)(/N=S1/CC=CCN1S(=O)(=O)c1ccccc1)c1ccccc1 (centres undefined),.,62.3,-,-,.,74.6,-
CCOC(=O)[C@@H]1[C@H]2COc3ccc(Br)cc3[C@@H]2N2C(=O)N(c3ccc(C)cc3)C(=O)[C@]12C,-,-,-,-,-,.,.
O=C(CCS(=O)(=O)c1ccc(F)cc1)Nc1nc(-c2ccncc2)cs1,-,61.1,-,-,-,52.6,.
O=C(N[C@@H]1CC[C@H]2SC[C@H](C(=O)O)N2C1=O)OCC1c2ccccc2-c2ccccc21,-,.,.,.,-,.,.
O=C(COc1ccc(Cl)cc1)Nc1nc(-c2ccncc2)cs1,-,42.2,-,-,-,-,.
CC1(C(=O)Nc2ccccc2)CCN1C(=O)Cc1ccc(-c2ccccc2)cc1 (centres undefined),-,.,-,.,-,.,.
S=c1[nH]nc(-c2cccnc2)n1/N=C/c1cccs1,-,40.6,-,-,-,80.8,-
O=C(NCCc1ccccc1)OCc1cn(Cc2cc(F)cc(F)c2)nn1,-,.,.,.,-,.,.
C=C(C)C(=O)Nc1cccc(C2=NOC3(C2)C[C@@H](C(N)=O)N(C(=O)C(=C)C)C3)c1 (some centres undefined),-,88.2,-,-,-,92.0,-
Nc1cc(S(=O)(=O)Nc2cc(Cl)ccc2Cl)ccc1N1CCOCC1,-,48,-,-,-,34,-
Cc1ccc(C(=O)N2CCC(C(=O)NC3CCCC3)CC2)cc1,-,69.0,-,-,-,-,-
CCOC(=O)c1c(NC(=O)c2ccccc2)sc2c1CCc1ccccc1-2,-,58,-,-,-,16,-
O=C(CCCn1c(=O)c2cccn2c2cccnc21)NCc1cccc(Br)c1,-,-,-,-,-,.,.
O=C(CSc1nc2ccccc2s1)Nc1ccc(Cl)c(C(=O)O)c1,-,-,-,-,-,.,.
Brc1ccc(CN2CCCc3nc(-c4ccccc4)ccc32)cc1,-,.,.,.,-,.,.

# Screening results: PubChem, several laboratories
